The nature of assay [1]: inhibitors of TNFa-induced NFkB p65 translocation, primary screen, imaging, HUVEC, MLSMR starter and 10KST1 sets (AID 438;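 active = inhibition above 20% together with a positive visual image hit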;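 note: compound added about 3h40 before a 20 min TNFalpha stimulation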;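 for inhibition: signal is the nuclear over cytoplasmic p65 intensity ratio per well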). To be noted: HUVEC TNFa-induced p65 nuclear translocation; cell count: measured here: nuclei count (cytotoxicity indicator), at 2.08 µM; inhibition: at 2 µM, stronger effect = higher value, 0% TNFa-plus-vehicle, 100% no-TNFa wells.
Assay [2] can be described thus: reduction of polyQ htt aggregates in cells – imaging, exon1htt(103Q)mCFP cells, high-content imaging, primary screen (AID 483;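 active = visual image review flags a hit and inhibition of aggregation exceeds 20%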;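 note: compound exposure lasted 3 days before fixation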;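 for nuclei count: percent of the per-plate median nuclei count of sample wells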). To be noted: exon1htt(103Q)mCFP cell line, aggregate imaging, at 2 µM; inhibition of aggregation: stronger effect = higher value; nuclei count: measured here: cell count, toxicity.
The nature of assay [3]: endothelial E-selectin expression blockers – imaging, HUVEC, immunofluorescence, MLSMR starter and 10KST1 sets, primary screen (AID 487;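 active = visually confirmed hit in the image check and inhibition above 20%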;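 for inhibition: signal is fraction of cell area covered by stained E-selectin grains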;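 for nuclei count: 100% = median nuclei count of all wells on the same plate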). The following applies: HUVEC TNFalpha-induced E-selectin immunofluorescence imaging, at 2 µM; inhibition: stronger effect = higher value; nuclei count: measured here: cell number, toxicity.
Assay [4] deals with Voltage-gated potassium channel subunit beta-2 (Rattus norvegicus) (UniProt P62483). Description: inhibitors of rat Kvbeta2 reductase activity – biochemical, NADPH fluorescence, primary screen (AID 622;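 active = fluorescence slope higher than the sample average by over 3 SD, cut at about -0.22 in these data, passing the limit was not always enough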;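 note: slope of raw intensity against log time taken from 70 to 1610 s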). To be noted: recombinant KvBeta, 4-cyanobenzaldehyde reduction, at 10 µM, stronger effect = higher value.
Sequence of Voltage-gated potassium channel subunit beta-2 (Rattus norvegicus) (P62483 whole entry, looked up): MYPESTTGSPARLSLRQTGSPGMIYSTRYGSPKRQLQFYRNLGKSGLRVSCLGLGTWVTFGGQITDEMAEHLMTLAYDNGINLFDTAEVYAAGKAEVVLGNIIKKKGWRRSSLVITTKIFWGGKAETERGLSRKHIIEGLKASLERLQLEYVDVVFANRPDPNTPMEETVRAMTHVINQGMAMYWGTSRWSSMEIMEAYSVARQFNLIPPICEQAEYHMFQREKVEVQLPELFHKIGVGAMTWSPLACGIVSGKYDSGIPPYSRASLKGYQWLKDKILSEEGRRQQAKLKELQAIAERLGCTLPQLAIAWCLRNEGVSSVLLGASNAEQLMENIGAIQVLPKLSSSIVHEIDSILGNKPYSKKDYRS
Assay [5] has the same target. Description: enhancers of rat Kvbeta2 NADPH turnover – biochemical, NADPH fluorescence, primary screen (AID 623;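 active = NADPH fluorescence slope more negative than the mean of all samples by about 3 SD, 99.7% confidence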;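 note: fluorescence intensity change per second fitted from 20 to 320 s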). To be noted: Recombinant KvBeta, NADPH fluorescence decrease slope, 10 min; at 10 µM; stronger effect = lower value.
Assay [6] has as its target Alpha-2C adrenergic receptor (Homo sapiens) (UniProt P18825). As to the kind of experiment: compounds altering alpha2C-coupled GIRK flux – cell-based, HEK293 alpha2C/GIRK1/2, thallium flux, primary screen (AID 624).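 Note: slope of fluorescence ratio to pre-addition baseline per second over 15 to 24 s.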 The following applies: thallium flux BTC fluorescence, at 10 µM, actives lie on both sides.
Assay [7] is described as follows: blockers of RIG-like receptor reporter activation – cell-based, Sendai virus stimulus, luciferase, 10K MLSCN set, TLR/RLR signaling modifier project, primary screen (AID 602276;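 active = inhibition at or above 50% at 10 µM; inactive = inhibition below 50%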;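 note: firefly luciferase from ISG56 promoter only with Renilla not read in this screen; 0% = Sendai virus plus DMSO and 100% = medium plus DMSO without virus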). To be noted: HEK293 RL24 IRF3 luciferase reporter, at 10 µM, stronger effect = higher value.
Assay [8] is described as follows: TLR3 IRF3 reporter activation blockers – cell-based, poly I:C stimulus, luciferase, 10K MLSCN set, primary screen (AID 602277;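 active = inhibition of the reporter signal at or above 50%; inactive = inhibition below 50%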). To be noted: HEK293-TLR3 RL24 IRF3 luciferase reporter, at 10 µM, stronger effect = higher value. In general terms: In a reporter assay the amount or activity of a reporter protein is the signal.

The record followed here is PubChem BioAssay.

Activity calls are given as the source filed them.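 Rule for the calls, unless noted: active = fluorescence slope after compound addition differing from the mean of all screened samples at 99.7% confidence, in either direction; inactive = the rest.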

Broadly, the inhibition is the drop in the measured response relative to a control, in per cent.

Sequence of Alpha-2C adrenergic receptor (Homo sapiens) (P18825 whole entry, looked up): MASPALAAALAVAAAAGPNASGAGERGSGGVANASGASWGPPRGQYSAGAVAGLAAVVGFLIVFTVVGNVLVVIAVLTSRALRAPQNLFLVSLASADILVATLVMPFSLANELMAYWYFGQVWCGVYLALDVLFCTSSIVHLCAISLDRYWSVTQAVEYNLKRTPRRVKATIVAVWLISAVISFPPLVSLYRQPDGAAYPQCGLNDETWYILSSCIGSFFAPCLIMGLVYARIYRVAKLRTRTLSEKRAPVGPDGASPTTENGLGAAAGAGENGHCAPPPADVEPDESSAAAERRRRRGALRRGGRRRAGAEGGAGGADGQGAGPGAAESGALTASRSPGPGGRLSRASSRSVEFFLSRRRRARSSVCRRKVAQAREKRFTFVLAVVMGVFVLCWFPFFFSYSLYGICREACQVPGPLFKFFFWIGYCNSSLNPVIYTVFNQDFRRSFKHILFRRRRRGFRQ

Take `COC(=O)Cn1ncc2c(C)n(Cc3ccccc3)c(C)c2c1=O`: the cell count in assay [1] stood at 732. The inhibition is -5.2% (inactive) in assay [1], -72.2% (inactive) in assay [3], -29.4% (inactive) in assay [7] and -89.1% (inactive) in assay [8]. Further, the inhibition of aggregation in assay [2] is 15.7% (inactive). The values for the nuclei count in assay [2] and in assay [3] were 88.1% and 122%, respectively. For the same molecule, in assay [4], the fluorescence slope is -0.563 (inactive). In addition, the NADPH fluorescence slope in assay [5] was -2.4e-05 (inactive). For the same molecule, the slope in assay [6] is 0.00743 (inactive).

For the molecule `CCN1C(=O)/C(=C2\C=Cc3ccccc3N2CC)OC1=S`, the cell count in assay [1] came out at 695. Also, the inhibition in assay [1] was -8% (inactive); in assay [3], 16.6% (inactive); in assay [7], 4% (inactive); in assay [8], -8.93% (inactive). The inhibition of aggregation in assay [2] is 0.5% (inactive). In addition, the nuclei count in assay [2] was 8.3%; in assay [3], 107%. In addition, in assay [4], the fluorescence slope was -0.334 (inactive). In addition, in assay [5], the NADPH fluorescence slope was -4.6e-05 (inactive). For the same molecule, the slope in assay [6] was 0.00379 (inactive).

On to `C=CCOC(=O)C1=C(C)NC(=O)NC1c1cn(-c2ccccc2)nc1-c1cccs1` (centres undefined), for which the cell count in assay [1] worked out at 663. The inhibition was -18.8% (inactive) in assay [1], -7.6% (inactive) in assay [3], 14.3% (inactive) in assay [7] and 14.3% (inactive) in assay [8]. Further, the inhibition of aggregation in assay [2] was 13.7% (inactive). For the same molecule, the nuclei count in assay [2] amounted to 87.3%; in assay [3], 110%. The fluorescence slope in assay [4] is -0.332 (inactive). The NADPH fluorescence slope in assay [5] is -5.4e-05 (inactive). Also, the slope in assay [6] is 0.00533 (inactive).

With `CCN(CC)Cc1nc2c(c(=O)[nH]1)C1(CCCCC1)Cc1ccccc1-2`, the cell count in assay [1] came out at 443. The inhibition in assay [1] was 9.9% (inactive); in assay [3] it was -17% (inactive); in assay [7], 10% (inactive); in assay [8], 10.5% (inactive). For the same molecule, the inhibition of aggregation in assay [2] was -2.4% (inactive). The nuclei count in assay [2] is 89.3%; in assay [3], 101%. For the same molecule, in assay [4], the fluorescence slope was -0.589 (inactive). The NADPH fluorescence slope in assay [5] is -5.5e-05 (inactive). For the same molecule, in assay [6], the slope was 0.00352 (inactive).

Take `CNC(=O)CSc1nnc(-c2cccc(S(=O)(=O)N3CCOCC3)c2)n1-c1ccc(F)cc1`: in assay [1], the cell count came out at 474. In addition, the inhibition was 7.2% (inactive) in assay [1], -18.5% (inactive) in assay [3], 6.45% (inactive) in assay [7] and 26% (inactive) in assay [8]. Also, the inhibition of aggregation in assay [2] was 13.2% (inactive). In addition, the nuclei count in assay [2] is 104%; in assay [3] it was 106%. In assay [4], the fluorescence slope was -0.376 (inactive). The NADPH fluorescence slope in assay [5] was -6.4e-05 (inactive). Also, in assay [6], the slope is 0.00569 (inactive).

Consider `COc1ccc(S(=O)(=O)N(CCN2CCOCC2)Cc2cc(OC)ccc2OC)cc1`, for which the cell count in assay [1] is 426. The inhibition in assay [1] is 8.5% (inactive); in assay [3] it was -100% (inactive); in assay [7], 17.2% (inactive); in assay [8], 33.5% (inactive). For the same molecule, the inhibition of aggregation in assay [2] is -25.8% (inactive). For the same molecule, the nuclei count was 102% in assay [2] and 113% in assay [3]. For the same molecule, the fluorescence slope in assay [4] is -0.582 (inactive). For the same molecule, the NADPH fluorescence slope in assay [5] is -1.5e-06 (inactive). In addition, the slope in assay [6] was 0.00508 (inactive).

`Cn1nnnc1SCSc1nnnn1C`: the cell count in assay [1] came out at 626. Also, the inhibition in assay [1] was -16.6% (inactive); in assay [3], -58% (inactive); in assay [7] it was 0.0465% (inactive); in assay [8], -3.07% (inactive). Also, the inhibition of aggregation in assay [2] is 4.1% (inactive). Besides, the nuclei count in assay [2] came out at 56.1%; in assay [3] it was 93.3%. The fluorescence slope in assay [4] is -0.585 (inactive). In assay [5], the NADPH fluorescence slope is -4.7e-05 (inactive). In addition, the slope in assay [6] was 0.00536 (inactive).

For `Cc1onc(-c2ccccc2)c1C(=O)N1CCOCC1`, in assay [1], the cell count turned out to be 619. Further, the inhibition in assay [1] was -3.5% (inactive); in assay [3] it was -39.2% (inactive); in assay [7], 12.5% (inactive); in assay [8], 20.9% (inactive). The inhibition of aggregation in assay [2] was -7.5% (inactive). Moreover, the nuclei count in assay [2] was found to be 113%; in assay [3], 106%. Moreover, the fluorescence slope in assay [4] was -0.327 (inactive). The NADPH fluorescence slope in assay [5] was 7.5e-06 (inactive). The slope in assay [6] was 0.00368 (inactive).

Regarding `Cc1ccc2cc(CN(CC3CCCO3)S(=O)(=O)c3ccc4c(c3)OCCO4)c(=O)[nH]c2c1C` (centres undefined), the cell count in assay [1] was found to be 478. The inhibition in assay [1] is 2.4% (inactive); in assay [3] it was -42.1% (inactive); in assay [7] it was 3.97% (inactive); in assay [8], -19.6% (inactive). Also, the inhibition of aggregation in assay [2] was 8.6% (inactive). The nuclei count in assay [2] is 110%; in assay [3] it was 135%. In addition, the fluorescence slope in assay [4] is -0.391 (inactive). The NADPH fluorescence slope in assay [5] was -8.2e-06 (inactive). Moreover, the slope in assay [6] is 0.00544 (inactive).

Consider `O=S(=O)(c1ccc(S(=O)(=O)N(Cc2ccco2)Cc2ccccc2Cl)cc1)N1CCCC1`, for which, in assay [1], the cell count came out at 818. Further, the inhibition in assay [1] is -6.1% (inactive); in assay [3], -38.1% (inactive); in assay [7], 8.74% (inactive); in assay [8], 28% (inactive). Also, the inhibition of aggregation in assay [2] is -2.8% (inactive). Also, the nuclei count came out at 108% in assay [2] and 126% in assay [3]. In addition, the fluorescence slope in assay [4] was -0.587 (inactive). Also, the NADPH fluorescence slope in assay [5] is -3.1e-05 (inactive). Further, the slope in assay [6] was 0.00951 (inactive).

For the molecule `Cc1ccc(O)c(-c2cc(C(=O)Nc3ccc(S(=O)(=O)N4CC(C)OC(C)C4)cc3)[nH]n2)c1` (centres undefined), the cell count in assay [1] amounted to 371. The inhibition in assay [1] was 6.2% (inactive); in assay [3], 0.1% (inactive); in assay [7], 22.4% (inactive); in assay [8], 43.5% (inactive). The inhibition of aggregation in assay [2] was 0.4% (inactive). The nuclei count in assay [2] worked out at 97.2%; in assay [3] it was 92.7%. Moreover, the fluorescence slope in assay [4] was -0.478 (inactive). The NADPH fluorescence slope in assay [5] was -0.000199 (inactive). Also, the slope in assay [6] is 0.00494 (inactive).

For `Cc1ccc2c(c1)sc1ncc(NC(=O)c3ccccc3)c(=O)n12`, the cell count in assay [1] was 324. Besides, the inhibition is 2.1% (inactive) in assay [1], -27.5% (inactive) in assay [3], -16.1% (inactive) in assay [7] and -38.4% (inactive) in assay [8]. Also, the inhibition of aggregation in assay [2] is -14.3% (inactive). Besides, the figures for the nuclei count in assay [2] and in assay [3] were 100% and 110%, respectively. For the same molecule, in assay [4], the fluorescence slope was -0.58 (inactive). Moreover, the NADPH fluorescence slope in assay [5] is 6.2e-06 (inactive). In addition, in assay [6], the slope is 0.0047 (inactive).

Take `Cc1cc2ncc(-c3ccc(Cl)cc3)c(N)n2n1`: the cell count in assay [1] is 930. For the same molecule, the inhibition was -1.7% (inactive) in assay [1], -36.3% (inactive) in assay [3], -34% (inactive) in assay [7] and -158% (inactive) in assay [8]. For the same molecule, in assay [2], the inhibition of aggregation was -6% (inactive). The nuclei count in assay [2] turned out to be 129%; in assay [3], 125%. For the same molecule, the fluorescence slope in assay [4] is -0.583 (inactive). The NADPH fluorescence slope in assay [5] is 2.1e-05 (inactive). Moreover, in assay [6], the slope is 0.00574 (inactive).

On to `CC1(C)Cc2c(c(=S)nc(-c3ccccc3)n2CCO)CO1`, for which the cell count in assay [1] came out at 278. Further, the inhibition was -0.5% (inactive) in assay [1], 41.7% (inactive) in assay [3], 8.44% (inactive) in assay [7] and 23.5% (inactive) in assay [8]. The inhibition of aggregation in assay [2] was 19% (inactive). Besides, the nuclei count in assay [2] was 109%; in assay [3], 93.9%. In addition, the fluorescence slope in assay [4] was -0.501 (inactive). Besides, in assay [5], the NADPH fluorescence slope was -5.3e-05 (inactive). The slope in assay [6] was 0.006 (inactive).
